The record followed here is ChEMBL document CHEMBL1961873, “Compounds: GSK PKIS; Assays: Nanosyn kinase panel” (2012).

For test [1], the target named is Protein kinase C gamma type (Homo sapiens) (UniProt P05129). To be noted: at 1 µM.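 Further: each value is an averaged percent inhibition of the enzyme.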
The target in test [2] is T1, Protein kinase C iota type (Homo sapiens) (UniProt P41743).
T1 sequence (whole entry): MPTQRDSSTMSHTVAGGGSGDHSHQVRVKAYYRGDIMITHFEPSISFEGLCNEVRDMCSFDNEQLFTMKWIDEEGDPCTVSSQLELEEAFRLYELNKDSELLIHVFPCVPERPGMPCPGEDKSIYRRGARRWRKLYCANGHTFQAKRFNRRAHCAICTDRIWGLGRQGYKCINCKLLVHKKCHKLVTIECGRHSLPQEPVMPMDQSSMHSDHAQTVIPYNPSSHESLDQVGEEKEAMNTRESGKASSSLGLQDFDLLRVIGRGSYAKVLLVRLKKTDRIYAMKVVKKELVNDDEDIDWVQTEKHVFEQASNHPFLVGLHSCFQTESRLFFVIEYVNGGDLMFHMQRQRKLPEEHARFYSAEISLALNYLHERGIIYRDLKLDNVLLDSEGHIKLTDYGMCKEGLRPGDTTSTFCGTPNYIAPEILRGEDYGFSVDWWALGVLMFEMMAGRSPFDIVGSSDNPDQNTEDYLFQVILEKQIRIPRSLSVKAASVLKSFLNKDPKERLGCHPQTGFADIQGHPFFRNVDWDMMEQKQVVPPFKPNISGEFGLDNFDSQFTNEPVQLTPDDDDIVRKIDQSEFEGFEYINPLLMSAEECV
As to conditions: at 0.1 µM.

Test [3] has as its target T1, Protein kinase C iota type (Homo sapiens). To be noted: at 1 µM.
Test [4] deals with Protein kinase C theta type (Homo sapiens) (UniProt Q04759). To be noted: at 0.1 µM.
Sequence of Protein kinase C theta type (Homo sapiens) (Q04759 whole entry, looked up): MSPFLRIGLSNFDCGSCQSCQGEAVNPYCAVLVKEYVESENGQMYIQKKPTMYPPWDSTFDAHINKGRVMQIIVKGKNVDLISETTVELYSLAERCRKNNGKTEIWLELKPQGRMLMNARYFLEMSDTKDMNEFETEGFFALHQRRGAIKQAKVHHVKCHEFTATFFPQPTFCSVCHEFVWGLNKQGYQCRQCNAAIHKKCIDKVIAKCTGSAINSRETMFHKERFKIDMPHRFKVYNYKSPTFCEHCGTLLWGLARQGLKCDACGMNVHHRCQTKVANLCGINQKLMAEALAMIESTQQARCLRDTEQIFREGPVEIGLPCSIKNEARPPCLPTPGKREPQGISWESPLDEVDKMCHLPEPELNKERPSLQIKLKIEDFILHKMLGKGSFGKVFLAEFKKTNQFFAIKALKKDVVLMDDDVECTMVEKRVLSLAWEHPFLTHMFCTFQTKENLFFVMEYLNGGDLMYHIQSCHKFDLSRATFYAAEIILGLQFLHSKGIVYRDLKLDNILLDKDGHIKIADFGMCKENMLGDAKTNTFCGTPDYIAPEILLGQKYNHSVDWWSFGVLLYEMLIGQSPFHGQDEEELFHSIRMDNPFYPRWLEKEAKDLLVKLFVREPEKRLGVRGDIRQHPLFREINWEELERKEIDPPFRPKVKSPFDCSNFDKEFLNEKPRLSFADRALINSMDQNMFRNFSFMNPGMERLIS
Test [5] shares this target. To be noted: at 1 µM.
The target of test [6] is Protein kinase C beta type (Homo sapiens) (UniProt P05771). As to conditions: at 0.1 µM.
Sequence of Protein kinase C beta type (Homo sapiens) (P05771 2-671 limits assumed): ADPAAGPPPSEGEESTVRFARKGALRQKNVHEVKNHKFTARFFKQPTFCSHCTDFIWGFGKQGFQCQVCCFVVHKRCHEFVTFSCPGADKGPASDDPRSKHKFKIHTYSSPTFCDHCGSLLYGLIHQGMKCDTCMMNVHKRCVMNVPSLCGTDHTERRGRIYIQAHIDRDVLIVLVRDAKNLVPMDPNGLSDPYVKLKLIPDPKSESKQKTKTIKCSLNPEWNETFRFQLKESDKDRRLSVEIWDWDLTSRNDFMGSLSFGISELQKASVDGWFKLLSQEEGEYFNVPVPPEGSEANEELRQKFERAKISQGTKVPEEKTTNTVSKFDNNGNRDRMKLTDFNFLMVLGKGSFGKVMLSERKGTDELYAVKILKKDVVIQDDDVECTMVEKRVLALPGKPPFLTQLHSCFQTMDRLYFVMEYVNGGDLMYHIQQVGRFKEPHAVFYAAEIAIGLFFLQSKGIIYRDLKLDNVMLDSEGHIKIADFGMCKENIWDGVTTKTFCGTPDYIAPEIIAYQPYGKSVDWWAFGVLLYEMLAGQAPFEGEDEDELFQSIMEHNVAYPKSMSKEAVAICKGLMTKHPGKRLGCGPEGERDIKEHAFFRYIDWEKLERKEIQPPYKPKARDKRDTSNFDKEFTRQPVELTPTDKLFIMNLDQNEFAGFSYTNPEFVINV
Test [7] shares this target. As to conditions: at 1 µM.
Test [8] concerns the target T2, Serine/threonine-protein kinase D1 (Homo sapiens) (UniProt Q15139).
T2 sequence (whole entry): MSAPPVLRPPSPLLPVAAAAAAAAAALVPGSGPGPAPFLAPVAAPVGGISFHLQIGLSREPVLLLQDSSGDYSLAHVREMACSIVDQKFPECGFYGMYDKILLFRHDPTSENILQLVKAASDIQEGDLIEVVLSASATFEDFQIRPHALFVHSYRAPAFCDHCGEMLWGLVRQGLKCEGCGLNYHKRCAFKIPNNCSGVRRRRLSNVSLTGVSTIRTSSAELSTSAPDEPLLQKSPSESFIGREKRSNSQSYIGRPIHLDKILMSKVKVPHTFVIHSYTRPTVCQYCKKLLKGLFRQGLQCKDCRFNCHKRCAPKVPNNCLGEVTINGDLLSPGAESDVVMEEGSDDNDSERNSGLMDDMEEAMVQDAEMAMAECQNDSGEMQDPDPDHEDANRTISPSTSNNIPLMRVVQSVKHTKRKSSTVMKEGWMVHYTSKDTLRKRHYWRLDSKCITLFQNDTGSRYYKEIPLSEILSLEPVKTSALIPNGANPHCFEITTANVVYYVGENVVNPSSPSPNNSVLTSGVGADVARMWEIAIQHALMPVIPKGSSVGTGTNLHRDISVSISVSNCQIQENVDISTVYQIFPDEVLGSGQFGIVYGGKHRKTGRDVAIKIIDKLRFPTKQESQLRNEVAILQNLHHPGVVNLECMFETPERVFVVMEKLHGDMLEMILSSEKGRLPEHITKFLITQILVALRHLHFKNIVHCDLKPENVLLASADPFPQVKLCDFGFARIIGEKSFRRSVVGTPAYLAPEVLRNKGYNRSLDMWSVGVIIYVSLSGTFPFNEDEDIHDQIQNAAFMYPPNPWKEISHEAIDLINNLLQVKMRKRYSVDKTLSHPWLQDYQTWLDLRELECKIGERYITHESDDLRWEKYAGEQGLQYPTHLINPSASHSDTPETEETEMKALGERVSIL
As to conditions: at 0.1 µM.

For test [9], the target named is T2, Serine/threonine-protein kinase D1 (Homo sapiens). As to conditions: at 1 µM.
Test [10] addresses T3, Serine/threonine-protein kinase D2 (Homo sapiens) (UniProt Q9BZL6).
T3 sequence (whole entry): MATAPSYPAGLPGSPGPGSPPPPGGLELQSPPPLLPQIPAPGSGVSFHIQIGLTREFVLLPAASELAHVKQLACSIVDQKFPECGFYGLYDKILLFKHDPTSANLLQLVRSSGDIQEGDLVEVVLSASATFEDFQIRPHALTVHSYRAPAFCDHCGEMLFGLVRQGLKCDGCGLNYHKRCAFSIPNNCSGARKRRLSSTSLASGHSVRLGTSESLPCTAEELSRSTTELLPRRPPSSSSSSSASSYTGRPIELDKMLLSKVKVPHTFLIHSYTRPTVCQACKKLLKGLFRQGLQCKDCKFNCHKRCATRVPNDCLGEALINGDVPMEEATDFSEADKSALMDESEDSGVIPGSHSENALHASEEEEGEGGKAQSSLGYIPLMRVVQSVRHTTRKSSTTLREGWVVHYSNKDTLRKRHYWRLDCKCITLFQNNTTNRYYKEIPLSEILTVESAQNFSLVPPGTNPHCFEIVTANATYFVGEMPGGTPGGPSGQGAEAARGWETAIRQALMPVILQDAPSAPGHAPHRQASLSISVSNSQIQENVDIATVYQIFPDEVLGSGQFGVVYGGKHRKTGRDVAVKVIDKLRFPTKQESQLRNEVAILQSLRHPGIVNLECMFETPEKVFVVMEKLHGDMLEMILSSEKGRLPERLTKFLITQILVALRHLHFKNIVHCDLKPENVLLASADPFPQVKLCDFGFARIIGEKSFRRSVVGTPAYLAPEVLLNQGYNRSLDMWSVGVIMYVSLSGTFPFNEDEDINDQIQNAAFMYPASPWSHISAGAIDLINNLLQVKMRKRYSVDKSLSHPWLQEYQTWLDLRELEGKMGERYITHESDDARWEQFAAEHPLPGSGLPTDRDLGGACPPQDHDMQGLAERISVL
As to conditions: at 0.1 µM.

Test [11] deals with T3, Serine/threonine-protein kinase D2 (Homo sapiens). As to conditions: at 1 µM.
The target in test [12] is T4, Serine/threonine-protein kinase D3 (Homo sapiens) (UniProt O94806).
T4 sequence (whole entry): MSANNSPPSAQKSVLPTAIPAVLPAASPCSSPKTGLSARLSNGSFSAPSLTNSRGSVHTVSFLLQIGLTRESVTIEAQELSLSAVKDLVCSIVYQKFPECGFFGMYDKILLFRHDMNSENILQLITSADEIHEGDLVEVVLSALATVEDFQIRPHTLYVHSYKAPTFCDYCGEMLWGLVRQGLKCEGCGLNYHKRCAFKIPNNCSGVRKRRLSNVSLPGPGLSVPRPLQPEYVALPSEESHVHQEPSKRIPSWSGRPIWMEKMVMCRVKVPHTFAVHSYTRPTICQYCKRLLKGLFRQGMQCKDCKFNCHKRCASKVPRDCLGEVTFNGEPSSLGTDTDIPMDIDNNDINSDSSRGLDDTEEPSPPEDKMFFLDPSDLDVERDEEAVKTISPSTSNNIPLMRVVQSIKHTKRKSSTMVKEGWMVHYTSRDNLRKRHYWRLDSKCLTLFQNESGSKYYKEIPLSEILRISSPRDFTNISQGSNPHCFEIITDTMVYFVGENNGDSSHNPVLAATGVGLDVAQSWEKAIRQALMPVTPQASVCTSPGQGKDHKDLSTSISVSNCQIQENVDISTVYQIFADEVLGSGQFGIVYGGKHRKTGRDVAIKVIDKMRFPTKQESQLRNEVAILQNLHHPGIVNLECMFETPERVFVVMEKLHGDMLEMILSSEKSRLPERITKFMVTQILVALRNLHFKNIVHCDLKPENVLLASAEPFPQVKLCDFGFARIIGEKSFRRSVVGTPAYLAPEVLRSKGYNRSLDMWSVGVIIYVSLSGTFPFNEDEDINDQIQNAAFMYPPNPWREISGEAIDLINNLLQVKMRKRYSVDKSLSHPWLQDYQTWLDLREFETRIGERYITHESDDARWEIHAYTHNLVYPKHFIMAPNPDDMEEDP
To be noted: at 0.1 µM.

The target in test [13] is T4, Serine/threonine-protein kinase D3 (Homo sapiens). To be noted: at 1 µM.
Test [14] deals with T5, cGMP-dependent protein kinase 1 (Homo sapiens) (UniProt Q13976).
T5 sequence (whole entry): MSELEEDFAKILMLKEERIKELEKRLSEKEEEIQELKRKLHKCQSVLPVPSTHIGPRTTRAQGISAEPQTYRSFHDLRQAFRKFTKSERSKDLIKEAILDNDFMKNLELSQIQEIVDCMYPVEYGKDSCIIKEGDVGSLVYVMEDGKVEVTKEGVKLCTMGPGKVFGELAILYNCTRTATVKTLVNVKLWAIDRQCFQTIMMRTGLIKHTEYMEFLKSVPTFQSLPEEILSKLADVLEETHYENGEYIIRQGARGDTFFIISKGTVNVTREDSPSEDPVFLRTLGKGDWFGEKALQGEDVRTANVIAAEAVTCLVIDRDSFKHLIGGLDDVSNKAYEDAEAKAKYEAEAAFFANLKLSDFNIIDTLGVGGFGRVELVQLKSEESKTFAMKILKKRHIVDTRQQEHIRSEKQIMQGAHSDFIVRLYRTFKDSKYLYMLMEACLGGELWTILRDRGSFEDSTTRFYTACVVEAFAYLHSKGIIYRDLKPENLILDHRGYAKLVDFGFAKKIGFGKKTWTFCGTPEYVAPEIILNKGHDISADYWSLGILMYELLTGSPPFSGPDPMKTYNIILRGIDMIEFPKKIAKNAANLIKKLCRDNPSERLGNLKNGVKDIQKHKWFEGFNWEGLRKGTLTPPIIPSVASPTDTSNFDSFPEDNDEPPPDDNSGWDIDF
To be noted: at 0.1 µM.

The target in test [15] is T5, cGMP-dependent protein kinase 1 (Homo sapiens). To be noted: at 1 µM.
The target in test [16] is T6, cGMP-dependent protein kinase 2 (Homo sapiens) (UniProt Q13237).
T6 sequence (whole entry): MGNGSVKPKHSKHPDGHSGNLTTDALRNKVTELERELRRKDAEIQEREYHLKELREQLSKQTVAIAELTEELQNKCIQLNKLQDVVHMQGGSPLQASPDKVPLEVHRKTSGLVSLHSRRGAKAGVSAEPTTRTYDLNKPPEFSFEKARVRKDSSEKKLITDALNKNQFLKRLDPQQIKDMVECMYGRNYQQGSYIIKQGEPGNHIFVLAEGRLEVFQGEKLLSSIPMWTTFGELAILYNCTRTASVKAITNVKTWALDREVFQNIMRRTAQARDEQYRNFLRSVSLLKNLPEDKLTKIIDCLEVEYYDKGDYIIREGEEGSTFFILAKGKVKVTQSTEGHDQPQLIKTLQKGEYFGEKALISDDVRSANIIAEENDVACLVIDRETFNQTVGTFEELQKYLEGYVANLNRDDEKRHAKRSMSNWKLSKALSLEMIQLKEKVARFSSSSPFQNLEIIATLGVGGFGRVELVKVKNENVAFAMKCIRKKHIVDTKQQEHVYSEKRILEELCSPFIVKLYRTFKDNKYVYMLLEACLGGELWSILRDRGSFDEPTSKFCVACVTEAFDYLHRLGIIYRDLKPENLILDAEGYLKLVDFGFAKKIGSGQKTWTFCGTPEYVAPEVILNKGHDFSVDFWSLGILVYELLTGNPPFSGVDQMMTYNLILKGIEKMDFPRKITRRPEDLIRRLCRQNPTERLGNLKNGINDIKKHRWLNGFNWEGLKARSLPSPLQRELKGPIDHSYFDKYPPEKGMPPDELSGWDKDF
As to conditions: at 0.1 µM.

For test [17], the target named is T6, cGMP-dependent protein kinase 2 (Homo sapiens). As to conditions: at 1 µM.
In test [18] the target is T7, cAMP-dependent protein kinase catalytic subunit PRKX (Homo sapiens) (UniProt P51817).
T7 sequence (whole entry): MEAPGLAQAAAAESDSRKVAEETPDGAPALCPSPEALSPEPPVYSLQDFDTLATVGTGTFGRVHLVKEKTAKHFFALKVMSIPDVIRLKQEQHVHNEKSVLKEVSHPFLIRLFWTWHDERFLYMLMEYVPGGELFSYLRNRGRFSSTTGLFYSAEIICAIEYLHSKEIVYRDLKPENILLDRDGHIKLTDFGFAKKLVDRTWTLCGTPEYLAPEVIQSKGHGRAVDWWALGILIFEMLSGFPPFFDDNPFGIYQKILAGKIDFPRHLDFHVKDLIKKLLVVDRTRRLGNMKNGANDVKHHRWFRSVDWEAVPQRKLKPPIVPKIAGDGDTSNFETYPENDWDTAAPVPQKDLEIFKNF
To be noted: at 0.1 µM.

The target in test [19] is T7, cAMP-dependent protein kinase catalytic subunit PRKX (Homo sapiens). As to conditions: at 1 µM.
In test [20] the target is Rho-associated protein kinase 1 (Homo sapiens) (UniProt Q13464). As to conditions: at 0.1 µM.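 Further: values are mean percent inhibition of ROCK1.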
Sequence of Rho-associated protein kinase 1 (Homo sapiens) (Q13464 2-1354 limits assumed): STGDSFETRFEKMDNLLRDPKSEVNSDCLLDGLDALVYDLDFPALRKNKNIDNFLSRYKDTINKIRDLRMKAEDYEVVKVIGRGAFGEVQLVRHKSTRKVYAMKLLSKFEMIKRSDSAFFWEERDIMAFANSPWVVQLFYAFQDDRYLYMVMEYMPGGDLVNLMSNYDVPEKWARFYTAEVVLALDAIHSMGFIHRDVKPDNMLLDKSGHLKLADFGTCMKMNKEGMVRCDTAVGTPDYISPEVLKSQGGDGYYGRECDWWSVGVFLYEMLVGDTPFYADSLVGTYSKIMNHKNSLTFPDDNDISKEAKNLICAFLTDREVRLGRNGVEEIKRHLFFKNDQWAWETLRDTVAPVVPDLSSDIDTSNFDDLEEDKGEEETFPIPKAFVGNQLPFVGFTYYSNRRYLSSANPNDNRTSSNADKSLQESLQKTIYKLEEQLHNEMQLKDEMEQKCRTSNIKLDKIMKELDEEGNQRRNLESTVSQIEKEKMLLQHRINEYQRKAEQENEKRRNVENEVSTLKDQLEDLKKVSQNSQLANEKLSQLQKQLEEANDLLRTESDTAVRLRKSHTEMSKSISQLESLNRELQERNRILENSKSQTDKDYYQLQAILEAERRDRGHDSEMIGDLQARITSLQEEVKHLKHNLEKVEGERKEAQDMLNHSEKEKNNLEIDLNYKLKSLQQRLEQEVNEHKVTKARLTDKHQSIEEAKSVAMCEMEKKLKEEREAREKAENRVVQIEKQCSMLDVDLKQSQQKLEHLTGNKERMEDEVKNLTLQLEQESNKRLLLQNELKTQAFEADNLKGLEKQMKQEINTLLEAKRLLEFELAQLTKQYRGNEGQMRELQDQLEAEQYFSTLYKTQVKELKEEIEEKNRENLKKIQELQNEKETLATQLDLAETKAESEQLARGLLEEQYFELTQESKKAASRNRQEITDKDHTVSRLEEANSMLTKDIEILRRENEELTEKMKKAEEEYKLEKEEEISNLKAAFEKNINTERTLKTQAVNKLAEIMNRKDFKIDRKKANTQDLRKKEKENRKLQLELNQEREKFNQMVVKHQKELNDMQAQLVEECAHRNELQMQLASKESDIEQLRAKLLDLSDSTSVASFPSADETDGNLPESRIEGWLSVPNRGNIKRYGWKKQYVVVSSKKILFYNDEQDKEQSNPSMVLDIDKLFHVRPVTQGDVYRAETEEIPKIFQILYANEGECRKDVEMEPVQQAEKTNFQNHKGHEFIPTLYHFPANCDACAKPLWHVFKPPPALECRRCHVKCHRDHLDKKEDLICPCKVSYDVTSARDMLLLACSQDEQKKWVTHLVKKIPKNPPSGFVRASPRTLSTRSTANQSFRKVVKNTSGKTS

For `COC(=O)c1sc(-n2cnc3cc(OC)c(OC)cc32)cc1OCc1ccccc1C(F)(F)F`, the inhibition in test [1] came to 2.66%; in test [2], 0.97%; in [3], 2.66%; in test [4], 1.11%; in test [5], 0.41%; in test [6], 0.96%. Besides, the inhibition turned out to be 1.08% in test [7]; 3.64% in [8]; 5.12% in [9]; 4.89% in test [10]; 5.96% in [11]; 4.17% in test [12]. For the same compound, the inhibition is 5.73% in [13]; 2.01% in test [14]; 4.24% in test [15]; 1.58% in [16]; 3.35% in [17]; -0.14% in test [18]. Also, the inhibition in test [19] worked out at 0.19%; in [20], 0.1%.
On to `COc1ccc(-c2cc3c(N)ncnc3o2)cc1`, for which the inhibition in test [1] is 8.58%; in test [2] it was -0.83%; in [3], -1.03%; in [4], -1.21%; in test [5], -1.64%; in test [6], 0.45%. Moreover, the inhibition is 1.65% in test [7]; -1% in [8]; -1.28% in test [9]; -0.34% in test [10]; -0.42% in test [11]; -1.77% in test [12]. For the same compound, the inhibition is -1.37% in test [13]; -0.46% in test [14]; 0.25% in test [15]; -1.2% in [16]; 1.5% in test [17]; 0.58% in test [18]. Moreover, the inhibition in [19] is 0.29%; in [20] it was -0.42%.

A word on the inhibition: it is the relative decrease from the control value, in per cent.
